TMEM16A act – TMEM16A chloride channel activators or potentiators, primary screen, cell-based, HTS | Anoctamin-1 (Mus musculus), Q8BHY3 | HEK293 TMEM16A/YFP-H148Q/I152L, iodide quench fluorescence; hits give low values | B-score at 10 µM | 0.3% of 340,000 active;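 active = fluorescence-ratio B-score plate-corrected deviation score at least 3 library SD below zero, with starting fluorescence score within 5 deviations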;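 note: channel opened by trigger with iodide after compound preincubation; score built on the fluorescence ratio of max minus min over baseline; more negative score means more quench and so TMEM16A activation or potentiation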
CHT PAM – CHT positive allosteric modulators, primary screen, cell-based, membrane potential dye, choline EC20; 0.49% of 310,000 active; B-score at 10 µM; High affinity choline transporter 1 (Homo sapiens), Q9GZV3; CHT-expressing cells; hits give high values; LV-AA mutant CHT in HEK293 cells;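 active = initial fluorescence not abnormally high and integrated response B-score, plate-corrected, over 3 SD above library mean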
Target sequence (Q9GZV3 whole entry, looked up): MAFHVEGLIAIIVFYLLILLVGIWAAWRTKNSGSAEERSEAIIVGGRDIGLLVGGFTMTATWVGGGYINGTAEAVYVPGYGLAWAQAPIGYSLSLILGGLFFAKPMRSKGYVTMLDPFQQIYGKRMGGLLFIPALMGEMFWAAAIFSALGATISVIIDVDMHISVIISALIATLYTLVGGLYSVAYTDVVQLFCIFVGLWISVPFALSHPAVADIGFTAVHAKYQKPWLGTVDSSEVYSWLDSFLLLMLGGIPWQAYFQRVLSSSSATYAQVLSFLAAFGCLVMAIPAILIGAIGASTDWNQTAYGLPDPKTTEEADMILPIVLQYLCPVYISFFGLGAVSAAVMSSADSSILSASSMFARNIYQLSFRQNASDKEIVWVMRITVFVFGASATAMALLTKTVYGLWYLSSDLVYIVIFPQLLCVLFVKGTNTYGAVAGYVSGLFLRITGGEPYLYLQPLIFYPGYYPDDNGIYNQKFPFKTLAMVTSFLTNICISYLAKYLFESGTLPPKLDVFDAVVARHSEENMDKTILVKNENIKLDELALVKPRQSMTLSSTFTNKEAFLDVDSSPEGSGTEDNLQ
ANO1 block – TMEM16A chloride channel inhibitors, primary screen, cell-based, HTS; HEK293 TMEM16A/YFP iodide influx fluorescence, ionomycin; normalized B-score (activity score, 25-100; higher = stronger inhibition) at 10 µM; 1.2% of 310,000 active; Anoctamin-1 (Mus musculus), Q8BHY3;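 active = ratio plate-corrected score three or more library SD toward inhibition, starting fluorescence score within five deviations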;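 note: score derived from kinetic fluorescence span divided by baseline fluorescence per well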
CHT block – inhibitors of human choline transporter CHT; CHT-expressing cells, membrane potential dye, choline response; hits give low values; B-score at 10 µM; 0.86% of 310,000 active; AID 488975, 2010;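 active = B-score over 3 SD under the library average, and starting fluorescence ratio not unusually high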;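 note: choline stimulus applied at its EC90 after an EC20 pre-addition; B-score computed on integrated fluorescence ratio after choline addition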
CHT activ conf – CHT activators, confirmation, cell-based, membrane potential dye, duplicate; AID 504833, 2011; activation, % at 10 µM; shares compounds with CHT PAM; 91% of 2,500 active; CHT-expressing cells, membrane potential dye fluorescence (FDSS); % of choline EC20–EC90 response window; HEK293 expressing CHT LV-AA mutant; choline added at its EC20;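 active = primary screen active, with duplicate mean activation above negative control mean plus 3 SD, cut at about 11% in these data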
HEK293 MP dye – membrane potential response in parental HEK293 cells, counter-screen for CHT activator project, cell-based, membrane potential dye | shares compounds with CHT PAM | 62% of 2,500 active | membrane potential dye fluorescence (FDSS); measured after EC20 choline addition | AID 623908, 2012 | ratio readout change at 10 µM, hits read low;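 active = duplicate-averaged ratio beyond 3 SD from buffer wells, up or down, though filed actives are nearly all decreases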
* hit, by the source's call. Sampled rows, rich in hits. Any-hit rate of the full collection: about 2.3%.

For COc1cccc(C(=O)Nc2c3c(nn2-c2ccc(Cl)cc2)CS(=O)(=O)C3)c1OC the results were TMEM16A act inactive, CHT PAM inactive, ANO1 block inactive and CHT block inactive.
Screening CC(NC(=O)Cn1c(NCCO)nc2ccccc21)C1CC2CCC1C2 (stereo not given) returned TMEM16A act inactive, CHT PAM inactive, ANO1 block inactive, CHT block inactive, CHT activ conf 38* and HEK293 MP dye inactive.
Cc1c(Cl)cc(C(C)C)c(O)c1CN1CCOCC1 was read as TMEM16A act inactive.
For CCOc1ccc(Nc2nc(NCC3CCCO3)c3ccccc3n2)cc1 (stereo not given) the results were TMEM16A act inactive, CHT PAM inactive, ANO1 block inactive, CHT block inactive, CHT activ conf 23* and HEK293 MP dye -31*.
`CC(C)(CN1CCN(Cc2ccccc2)CC1)NS(=O)(=O)c1ccc(Cl)cc1` gave TMEM16A act inactive, CHT PAM 9*, ANO1 block inactive, CHT block inactive, CHT activ conf 21* and HEK293 MP dye inactive.
Screening O=c1cc(-c2ccncc2)oc2ccccc12 returned TMEM16A act inactive, CHT PAM inactive, ANO1 block inactive, CHT block inactive, CHT activ conf 46* and HEK293 MP dye -49*.
`Cc1cccc(-c2cc3nc(C)cc(NCCCN(C)C)n3n2)c1` gave CHT PAM inactive, ANO1 block inactive, CHT block inactive, CHT activ conf 32* and HEK293 MP dye -62*.
`Cc1nc2ccccc2c2oc(C(=O)NCCN3CCCCC3C)cc12` (stereo not given) gave TMEM16A act inactive, CHT PAM inactive, ANO1 block inactive, CHT block inactive, CHT activ conf 34* and HEK293 MP dye inactive.
Screening O=c1[nH]c2ccc(S(=O)(=O)N3CCN(C4CCCCC4)CC3)cc2[nH]c1=O returned TMEM16A act inactive, CHT PAM inactive, ANO1 block inactive, CHT block inactive, CHT activ conf 46* and HEK293 MP dye -42*.
Cc1nn(C)c(C(=O)NNC(=O)Nc2cccc(C(F)(F)F)c2)c1Cl was read as TMEM16A act inactive, CHT PAM inactive, ANO1 block inactive and CHT block inactive.
`O=C(O)C1C(c2ccccc2)C(C(=O)OCCCO)C1c1ccccc1` (stereo not given) gave TMEM16A act inactive, CHT PAM inactive, ANO1 block inactive and CHT block inactive.
`CN(CC(=O)Nc1cccc(F)c1)C(=O)c1cc([N+](=O)[O-])ccc1N1CCCCC1` gave TMEM16A act inactive, CHT PAM inactive, ANO1 block inactive, CHT block inactive, CHT activ conf 17* and HEK293 MP dye inactive.
Screening Cc1cccc(Cn2c(SCCN3CCCCC3)nc3c2c(=O)[nH]c(=O)n3C)c1 returned TMEM16A act inactive, CHT PAM 9*, ANO1 block inactive, CHT block inactive, CHT activ conf 61* and HEK293 MP dye -62*.
For Cc1nc2ccccn2c1C(=O)N/N=C/c1ccc([N+](=O)[O-])o1 the results were TMEM16A act inactive, CHT PAM inactive, ANO1 block inactive, CHT block inactive, CHT activ conf 31* and HEK293 MP dye -39*.
Screening Cc1ccc(OCCC(=O)OCC(=O)Nc2ccc3c(c2)OCO3)cc1 returned TMEM16A act inactive, CHT PAM inactive, ANO1 block inactive and CHT block inactive.
For CCCn1c(=N)c(C#N)cc2c(=O)n3ccccc3nc21 the results were TMEM16A act inactive, CHT PAM 7*, ANO1 block inactive, CHT block inactive, CHT activ conf 48* and HEK293 MP dye -64*.
For CN1CCCC(n2nc(Cc3ccc(Cl)cc3)c3ccccc3c2=O)CC1 (stereo not given) the results were TMEM16A act inactive, CHT PAM inactive, ANO1 block inactive, CHT block inactive, CHT activ conf 44* and HEK293 MP dye -30*.
CSc1ccccc1OCc1cc(C(=O)N2CCNC(=O)C2)no1 was read as TMEM16A act inactive, CHT PAM inactive, ANO1 block inactive and CHT block inactive.
O=C1Nc2cc(C(=O)NCCCN3CCOCC3)ccc2S/C1=C/c1ccccc1F was read as TMEM16A act inactive, CHT PAM inactive, ANO1 block inactive and CHT block inactive.
Screening CC(OC(=O)c1cccc(-n2cnnn2)c1)C(=O)NCc1ccccc1 (stereo not given) returned TMEM16A act inactive, CHT PAM inactive, ANO1 block inactive and CHT block inactive.
CCN1C(=O)C(CC(=O)Nc2ccc(OC)cc2)N(CCc2ccccc2)C1=S (stereo not given) was read as TMEM16A act inactive, CHT PAM inactive, ANO1 block inactive and CHT block inactive.
Screening COc1cc(NC(=O)c2c(-c3ccccc3Cl)noc2C)c2ncccc2c1 returned TMEM16A act inactive, CHT PAM 7.8*, ANO1 block inactive, CHT block inactive, CHT activ conf 8 and HEK293 MP dye inactive.
`Cc1ccnc2nc(C(=O)Nc3ccc(S(=O)(=O)N4CCCC4)cc3)nn12` gave TMEM16A act inactive, CHT PAM 9.9*, ANO1 block inactive, CHT block inactive, CHT activ conf 27* and HEK293 MP dye -21*.
`Cc1ncoc1C(=O)N1CCCC(CCC(=O)NCc2ccccc2F)C1` (stereo not given) gave TMEM16A act inactive, CHT PAM inactive, ANO1 block inactive and CHT block inactive.
`COc1ccc(C(=O)NNC(=S)NC(=O)c2ccco2)cc1` gave TMEM16A act inactive, CHT PAM inactive, ANO1 block inactive and CHT block inactive.
`CCOC(=O)C1CCN(C(=O)c2cccc(S(=O)(=O)NCc3ccccc3)c2)CC1` gave TMEM16A act inactive.
Screening O=C(NN=Cc1cc(Br)c(O)c(Br)c1)c1ccccc1NS(=O)(=O)c1cccs1 returned TMEM16A act inactive.

High-throughput results: PubChem, Johns Hopkins Ion Channel Center
